A number with no mark means an inactive call. Calls follow the shape of the dose curve; as a rule, active = well fitted curve in the direction sought with a large enough effect; inconclusive = small, poorly fitted or top-dose-only effect, or another doubt; inactive = no such curve, though single readings can be large or run the other way.
target: Galactokinase (Homo sapiens) (UniProt P51570); test: qHTS Validation Assay for Inhibitors of Human Galactokinase (GALK) (AID 493189); settings: purified human GALK enzyme activity, qHTS 7-point titration; series mostly up to 57.5 µM; activity change, negative = inhibition: at the top concentration; also: 0% is about no effect
Source text: NIH Molecular Libraries Probe Production Centers Network [MLPCN]
NIH Chemical Genomics Center [NCGC]
Assay Submitter (PI): Kent Lai (University of Utah School of Medicine, 50 N Mario Capecchi Drive, Salt Lake City, UT 84132)
Inherited deficiency of galactose-1-phosphate uridyltransferase (GALT) can result in a potentially lethal disorder called Classic Galactosemia (OMIM 230400). Several lines of evidence indicate that an elevated level of galactose-1-phosphate (gal-1-p), the product of galactokinase (GALK), is a major, if not sole, pathogenic mechanism in patients with classic galactosemia. Therefore, finding inhibitors of GALK is a potential novel therapy for this inherent metabolic disease and is the long term goal of this project.
GALK (provided by the assay submitter) was assayed using ATP and D-(+)-Galactose (Sigma-Aldrich cat# G0750) as substrates. Promega Kinase-Glo Plus (cat# V3774) technology was used to detect the residual ATP following kinetic reaction. Briefly, the Kinase-Glo Plus contains Ultra-Glo [2] luciferase and D-luciferin which generates a bioluminescence signal from the remaining ATP.
NCGC Assay Protocol Summary:
Three uL/well of ATP-buffer solution (35 uM ATP, 20mM HEPES pH8.0, 5 mM MgCl2, 60 mM NaCl, 1 mM DTT, 0.01% BSA final concentration) was dispensed into 1536-well, assay plates (Greiner, solid white medium-binding plates) with Aurora Discovery BioRAPTR Flying Reagent Dispenser (FRD; Beckton-Dickenson). Compound solution (23 nL) was transferred to the assay plate using the Kalypsys 1536-pin tool. One uL/well GALK-galactose solution (5 nM GALK, 100 uM galactose, 20 mM HEPES pH8.0, 5 mM MgCl2, 60 mM NaCl, 1 mM DTT, 0.01% BSA final concentration) was then added using the FRD yielding a total kinase reaction volume of 4 uL/ well. After 1 hour of room temperature incubation, 4 uL Kinase-Glo Plus reagent was added for a final assay volume of 8 uL/ well. Luminescence was detected with the ViewLux plate reader (Perkin Elmer, Waltham, MA) after 10 min incubation using a 1 sec exposure time and 2x binning.

Sequence of Galactokinase (Homo sapiens) (P51570 whole entry, looked up): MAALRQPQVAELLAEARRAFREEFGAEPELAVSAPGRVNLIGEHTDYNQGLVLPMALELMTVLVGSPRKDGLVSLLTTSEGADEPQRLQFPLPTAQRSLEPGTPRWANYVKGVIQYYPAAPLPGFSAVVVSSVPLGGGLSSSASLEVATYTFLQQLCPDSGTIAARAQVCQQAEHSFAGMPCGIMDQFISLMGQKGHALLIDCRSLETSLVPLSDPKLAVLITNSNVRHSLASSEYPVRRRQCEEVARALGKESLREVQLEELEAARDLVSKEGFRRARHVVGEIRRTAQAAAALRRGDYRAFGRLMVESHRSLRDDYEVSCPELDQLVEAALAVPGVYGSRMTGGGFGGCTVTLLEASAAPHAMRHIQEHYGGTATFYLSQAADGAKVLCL

| Compound | activity change, negative = inhibition [%] |
| --- | --- |
| O=[N+]([O-])c1ccc(-c2nc(-c3ccc(F)cc3)c(-c3ccncc3)[nH]2)cc1 | -0.549 |
| Brc1ccc([C@H]2CN3CCSC3=N2)cc1 | -1.1 |
| COc1cccc2c1[C@@H]1CN(CCCCn3c(=O)[nH]c4c(sc5ncc(-c6ccccc6)nc54)c3=O)C[C@@H]1CO2 | 0.105 |
| Cn1cnc2c(NCc3ccccc3)nc(NCCO)nc21 | 4.9 |
| NC(N)=NCCCCN=C(N)N | -2.27 |
| C[C@]12CCC(=O)C=C1CC[C@@H]1[C@@H]2[C@@H](O)C[C@@]2(C)[C@H]1CC[C@]2(O)C(=O)COC(=O)CCC(=O)O | -4.45 |
| CC(C)N(CCC(=O)c1ccc2ccccc2c1)Cc1ccccc1 | 0.627 |
| C[N+](C)(C)CCO | -4.06 |
| COc1ccccc1N1CCN(CCN2C(=O)CC3(CCCC3)CC2=O)CC1 | 4.6 |
| CN(C)c1cc2c(Nc3ccc4c(cnn4Cc4ccccc4)c3)ncnc2cn1 | -2.79 |
| O=C1NC(c2cccc([N+](=O)[O-])c2)=CCN1c1ccccc1O | -2.26 |

— PubChem BioAssay (NCATS)
